{"source": "PubChem BioAssay (Tox21)", "note": "Inconclusive results are not listed. A number with no mark means an inactive call. Calls of active or inactive are those of the source. Calls come from the whole dose curve. % is set by controls: 0 for no effect and ±100 for the full control effect; potency is the fitted concentration of half-maximal effect.", "data": [{"biological_target": "Acetylcholinesterase (Homo sapiens) (UniProt P22303)", "sequence (P22303 whole entry, looked up)": "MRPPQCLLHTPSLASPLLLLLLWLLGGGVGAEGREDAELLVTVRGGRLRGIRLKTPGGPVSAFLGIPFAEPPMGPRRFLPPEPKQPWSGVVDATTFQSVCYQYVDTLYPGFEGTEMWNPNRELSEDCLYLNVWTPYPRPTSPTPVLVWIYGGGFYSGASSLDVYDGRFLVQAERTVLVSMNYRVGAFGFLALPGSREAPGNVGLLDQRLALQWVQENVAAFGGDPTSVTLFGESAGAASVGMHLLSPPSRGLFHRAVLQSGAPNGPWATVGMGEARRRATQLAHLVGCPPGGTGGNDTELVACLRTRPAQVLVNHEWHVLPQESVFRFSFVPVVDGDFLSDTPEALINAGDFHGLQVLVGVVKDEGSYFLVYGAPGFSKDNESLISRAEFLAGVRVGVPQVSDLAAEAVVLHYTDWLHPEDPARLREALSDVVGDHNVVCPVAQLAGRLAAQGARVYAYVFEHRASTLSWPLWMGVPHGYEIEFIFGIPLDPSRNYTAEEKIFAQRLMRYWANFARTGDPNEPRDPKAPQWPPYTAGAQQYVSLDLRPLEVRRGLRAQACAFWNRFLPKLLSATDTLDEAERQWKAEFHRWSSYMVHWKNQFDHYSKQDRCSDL", "assay": "Acetylcholinesterase (AChE) small molecule antagonists: fluorescence cell-based qHTS assay (AID 1347398); note: nearly all actives have a fitted effect of over 50% in size", "settings": "SH-SY5Y cells; Potency: AChE activity; series mostly up to 115 µM; activity change, negative = inhibition: at the top concentration", "in_short": "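Thiocholine generated from acetylthiocholine by SH-SY5Y cell AChE is detected with Thiolite Green (Ex/Em 490/520 nm) after 40 min at room temperature, following 30 min compound pretreatment at 37 C.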", "values": [{"smiles": "CC(C)[N+](=O)[O-]", "activity change, negative = inhibition": "9.09%"}, {"smiles": "CC(CC(C#N)(c1ccccc1)c1ccccc1)N(C)C", "note": "(configuration not stated)", "activity change, negative = inhibition": "-18.3%"}, {"smiles": "O=[N+]([O-])c1cccc2cccnc12", "activity change, negative = inhibition": "-15.5%"}, {"smiles": "C[C@@H]1CN(C2CCC(C#N)(c3ccc(F)cc3)CC2)CC[C@]1(C(=O)O)c1ccccc1", "note": "(some centres not stated)", "activity change, negative = inhibition": "4.22% [at 53.7 µM]"}, {"smiles": "C[C@]1(O)CC[C@H]2[C@@H]3CCC4=CC(=O)CC[C@]4(C)[C@@]3(F)[C@@H](O)C[C@@]21C", "activity change, negative = inhibition": "4.54%"}, {"smiles": "C#CCN1C(=O)COc2cc(F)c(N3C(=O)C4=C(CCCC4)C3=O)cc21", "activity change, negative = inhibition": "-18.7%"}, {"smiles": "COC(=O)C(C)Oc1ccc(Oc2ccc(Cl)cc2Cl)cc1", "note": "(configuration not stated)", "activity change, negative = inhibition": "-15.8%"}, {"smiles": "O=C1OC(=O)C2C1C1(Cl)C(Cl)=C(Cl)C2(Cl)C1(Cl)Cl", "note": "(configuration not stated)", "activity change, negative = inhibition": "-3.03%"}, {"smiles": "CCSC(=O)N(CC)C1CCCCC1", "activity change, negative = inhibition": "-0.367%"}, {"smiles": "CC1=C(C(=O)Nc2ccccc2)S(=O)(=O)CCO1", "activity change, negative = inhibition": "1.39%"}, {"smiles": "Nc1cc2c3c(c1)C(c1ccccc1)=N[C@@H](NC(=O)c1cccnc1)C(=O)N3CC2", "activity change, negative = inhibition": "-5.86%"}, {"smiles": "COc1cc2c(cc1OC)[C@@]13CCN4CC5=CCO[C@H]6CC(=O)N2[C@H]1[C@H]6[C@H]5C[C@H]43", "activity change, negative = inhibition": "-6.1%"}, {"smiles": "COC(=O)c1ccccc1S(=O)(=O)NC(=O)Nc1nc(C)cc(C)n1", "activity change, negative = inhibition": "-0.815%"}, {"smiles": "N#Cc1c(Cl)cccc1Cl", "activity change, negative = inhibition": "14.5%"}, {"smiles": "CC1=NNC(=O)N(/N=C/c2cccnc2)C1", "activity change, negative = inhibition": "0.427%"}, {"smiles": "CCCSC(=O)Cl", "activity change, negative = inhibition": "-3.32%"}, {"smiles": "OCCSCSCCO", "activity change, negative = inhibition": "4.79%"}, {"smiles": "CCOC(=O)/C=C(C)/C=C/C[C@@H](C)CCCC(C)C", "activity change, negative = inhibition": "1.27%"}, {"smiles": "CCOC(=O)C1(c2ccccc2)CCN(CCc2ccc(N)cc2)CC1", "activity change, negative = inhibition": "-6.77% [at 53.7 µM]"}, {"smiles": "N#CC(Cl)(Cl)Cl", "activity change, negative = inhibition": "4.58%"}, {"smiles": "CCOP(=S)(OCC)SCSP(=S)(OCC)OCC", "Potency": "35.6 µM (active)"}, {"smiles": "O=[N+]([O-])c1ccc2c3c(cccc13)CC2", "activity change, negative = inhibition": "-23.5%"}, {"smiles": "C(CCOCC1CO1)COCC1CO1", "note": "(configuration not stated)", "activity change, negative = inhibition": "3.06%"}, {"smiles": "CC(N)=S", "activity change, negative = inhibition": "0.649%"}, {"smiles": "COC(=O)C(c1ccccc1)C1CCCCN1", "note": "(configuration not stated)", "activity change, negative = inhibition": "-0.855%"}, {"smiles": "O=CNC(N1CCN(C(NC=O)C(Cl)(Cl)Cl)CC1)C(Cl)(Cl)Cl", "note": "(configuration not stated)", "activity change, negative = inhibition": "-2.8%"}, {"smiles": "O=[N+]([O-])c1ccc(CBr)cc1", "activity change, negative = inhibition": "-0.487%"}, {"smiles": "CCCCP(CCCC)CCCC", "activity change, negative = inhibition": "-6.83%"}, {"smiles": "C=C(C)CN(CC)c1c([N+](=O)[O-])cc(C(F)(F)F)cc1[N+](=O)[O-]", "activity change, negative = inhibition": "1.08%"}, {"smiles": "CCCCc1ccc(O)cc1", "activity change, negative = inhibition": "-3.68%"}, {"smiles": "CCN(CC)C(=O)[C@@H]1C=C2c3cccc4[nH]cc(c34)C[C@H]2N(C)C1", "Potency": "58.7 µM (active)"}, {"smiles": "CC(Oc1ccc(Oc2ncc(C(F)(F)F)cc2Cl)cc1)C(=O)O", "note": "(configuration not stated)", "activity change, negative = inhibition": "-0.466%"}, {"smiles": "CCC(C)(C)c1cc(-n2nc3ccccc3n2)c(O)c(C(C)(C)CC)c1", "activity change, negative = inhibition": "-3.19%"}, {"smiles": "CC(Cl)(Cl)[N+](=O)[O-]", "activity change, negative = inhibition": "3.53%"}, {"smiles": "O=c1oc2ccccc2c(O)c1C1CCCc2ccccc21", "note": "(configuration not stated)", "activity change, negative = inhibition": "3.27%"}, {"smiles": "O=C1OC(CCN2CCCCC2)OC1(c1ccccc1)c1ccccc1", "note": "(configuration not stated)", "activity change, negative = inhibition": "-4.52% [at 53.7 µM]"}, {"smiles": "COc1cc(OC)nc(NC(=O)NS(=O)(=O)c2ncccc2OCC(F)(F)F)n1", "activity change, negative = inhibition": "-0.819%"}]}]}
